Measurements: PubChem BioAssay (NCATS)
Records with an inconclusive call do not appear. Activity calls are given as the source filed them. Unless noted, the call rests on the fitted dose curve; in most records, active means well fitted curve in the direction sought with a large enough effect; inconclusive means small, poorly fitted or top-dose-only effect, or another doubt; inactive means no such curve, though single readings can be large; an effect the other way counts as inactive or inconclusive.

What was measured:
[1] = Cell Viability - HepG2 (AID 433; calls by dose curve;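 further: potency means the concentration at half of the fitted maximal effect; cells exposed to compound for 40 hours; potency for ATP loss meaning cytotoxicity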); conditions: qHTS
Method in brief: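 HepG2 hepatocellular carcinoma cells (1500/well) were treated with compounds for 40 h at 37 °C in complete medium; intracellular ATP was read by CellTiter-Glo luminescence. Data were normalized to DMSO and 100 uM tamoxifen, and AC50 came from Hill fits.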

[2] = Cell Viability - Mesenchymal (AID 546); conditions: mesenchymal cells viability, qHTS; activity change, negative = cytotoxicity: at 91.7 µM (top of the series);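 further: cells exposed to compound for 40 hours before reading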
Method in brief: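 AC50 values reflect the drop in intracellular ATP in a human kidney mesenchymal line derived from normal glomeruli. Treatment lasts 40 hr at 37 °C in complete medium, and the signal comes from CellTiter-Glo luminescence.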

[3] = Cell Viability - BJ (AID 421; calls by dose curve;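 further: potency means the concentration at half of the fitted maximal effect; cells exposed to compound for 40 hours at 37 °C before readout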); conditions: BJ fibroblast viability, qHTS
Method in brief: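 Cytotoxicity in human BJ foreskin fibroblasts is scored as loss of cellular ATP after a 40-hour exposure, measured by luciferase luminescence. Controls are DMSO and 100 uM tamoxifen.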

[4] = Cellular Toxicity (caspase-3) Jurkat (AID 655); conditions: Jurkat caspase-3 activation, luminescence; caspase-3 activation: at 92.2 µM (top of the series), DMSO = 0%, tamoxifen = 100%;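 further: cells exposed to compound for 16 h at 37 °C before reading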
Method in brief: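 Jurkat cells (5000/well) in complete medium were treated with compounds for 16 hr at 37 °C, then Caspase-Glo 3/7 luminescence was read after 20 min at room temperature. Data normalized to DMSO (basal) and 100 uM tamoxifen (100%); AC50 from Hill fit.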

[5] = Cell Viability - LYMP1-002 - Assay at 16 hr (AID 948); conditions: LYMP1-002 lymphoblastoid cell viability; series mostly up to 92.2 µM;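 further: 0% = DMSO alone and full effect = 92 µM tetraoctylammonium bromide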
Method in brief: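 Human lymphoblastoid cells (LYMP1-002), 2500/well, were preincubated 5 hr at 37 C, then exposed to compounds for 16 hr at 37 C in complete medium. Cellular ATP was read by CellTiter-Glo luminescence after 30 min at room temperature; AC50 from Hill fits.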

[6] = MultiTox-Fluor Cytotoxicity Assay - LYMP1-002 - Live Cells (AID 955); conditions: LYMP1-002 lymphoblastoid live-cell protease fluorescence viability; series mostly up to 46.1 µM; further: on the % scale 0 is the no-effect control and ±100 the full control effect
Method in brief: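 Cytotoxicity in the human lymphoblastoid line LYMP1-002 is measured as loss of live-cell protease activity after 16 h treatment in complete culture medium. AC50 is derived from Hill-equation fits of qHTS concentration-response data.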

[7] = Cell Viability - LYMP2-003 (AID 965); conditions: LYMP2-003 lymphoblastoid cell viability; series mostly up to 92.2 µM;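 further: cells exposed to compounds for 24 h before reading; nearly all actives have a fitted effect of over 50% in size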; further: potency means the concentration at half of the fitted maximal effect;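 on activity change, negative = cytotoxicity: 0% = DMSO only and full effect = 92 µM tetraoctylammonium bromide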
Method in brief: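 Human lymphoblastoid cells (2500/well) were pre-incubated 5 hr at 37 C, then exposed to compounds over a concentration range for 24 hr at 37 C. Intracellular ATP was read by CellTiter-Glo luminescence; AC50 came from Hill-equation fits.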

[8] = Cell Viability - LYMP2-013 (AID 970); conditions: LYMP2-013 lymphoblastoid cells viability; series mostly up to 92.2 µM; further: nearly all actives have a fitted effect of over 55% in size; further: potency means the concentration at half of the fitted maximal effect
Method in brief: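 Acute toxicity was measured in human lymphoblastoid cells (2500/well) exposed to compound titrations for 24 hr, with ATP luminescence (CellTiter-Glo) as read-out and AC50 fitted by Hill equation.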

[9] = Cell Viability - LYMP2-002 (AID 977); conditions: LYMP2-002 lymphoblastoid cell viability, qHTS; series mostly up to 92.2 µM;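 further: compound exposure lasted 24 h at 37 °C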; further: potency means the concentration at half of the fitted maximal effect
Method in brief: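 Cytotoxicity is scored as concentration-dependent loss of cellular ATP in a human lymphoblastoid line after 24 hr compound treatment at 37 C. AC50 is obtained by modelling concentration-response data with the Hill equation.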

[10] = Cell Viability - LYMP2-020 (AID 986); conditions: series mostly up to 92.2 µM; further: nearly all actives have a fitted effect of over 55% in size; further: potency means the concentration at half of the fitted maximal effect
Method in brief: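 Acute cytotoxicity in a human lymphoblastoid line is scored as a concentration-dependent fall in cellular ATP after 24 hr at 37 C in complete medium. The positive control is tetraoctylammonium bromide, and potency is given as Hill-fit AC50.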

[11] = Cell Viability - LYMP2-022 (AID 987); conditions: LYMP2-022 lymphoblastoid cell viability; series mostly up to 92.2 µM; further: nearly all actives have a fitted effect of over 55% in size; further: potency means the concentration at half of the fitted maximal effect
Method in brief: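 Acute toxicity in a human lymphoblastoid line is scored as decreased intracellular ATP after 24 hr compound treatment at 37 C. ATP is measured by CellTiter-Glo luminescence; curves are fitted with the Hill equation to give AC50.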

[12] = Cell Viability - LYMP2-024 (AID 988); conditions: LYMP2-024 lymphoblastoid cell viability; series mostly up to 92.2 µM; further: nearly all actives have a fitted effect of over 60% in size; further: potency means the concentration at half of the fitted maximal effect;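 on activity change, negative = cytotoxicity: plate controls were DMSO only for no effect and 92 µM tetraoctylammonium bromide for full effect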
Method in brief: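 Acute toxicity is measured as concentration-dependent loss of intracellular ATP in a human lymphoblastoid line treated 24 hours at 37 C. Luciferase luminescence quantifies ATP; AC50 values come from standard Hill-equation modelling.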

[13] = qHTS assay for small molecule antagonists of retinoid X receptor alpha signaling (AID 588546); conditions: HEK293T RXRa-UAS-bla, beta-lactamase ratio, antagonist mode; measured here: W530 green channel, cytotoxicity proxy;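 further: cells stimulated with 9-cis-retinoic acid as agonist; on the % scale 0 is the no-effect control and ±100 the full control effect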
Method in brief: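 Beta-lactamase reporter inhibition, read as CCF4 fluorescence ratio (ex 405, em 460/530 nm) after 2 h at RT. HEK293T UAS-bla cells, 2500/well, were stimulated with 9-cis-RA at 500 or 100 nM final alongside test compound for 18 h at 37 C.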

[14] = qHTS assay for environmental chemicals that activate the Aryl hydrocarbon Receptor (AhR) signaling pathway (AID 651777); conditions: 1A2-DRE human hepatoma cells, luciferase, 24 h; activation: stronger effect = higher value; further: nearly all actives have a fitted effect of over 15% in size; further: potency means the concentration at half of the fitted maximal effect; on activation: % of control where 0% means no effect
Method in brief: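 Human hepatoma 1A2-DRE cells stably carrying a DRE/CYP1A2 promoter–luciferase reporter, 1,200 cells/well, exposed to compound 24 hr at 37 C. Luciferase read by One-Glo luminescence after 30 min at room temperature; increased signal marks AhR activation.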

[15] = Cell Viability - LYMP2-011 (AID 969); conditions: LYMP2-011 lymphoblastoid cells viability; series mostly up to 92.2 µM; further: nearly all actives have a fitted effect of over 60% in size; further: potency means the concentration at half of the fitted maximal effect
Method in brief: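 Acute toxicity is scored as a concentration-dependent drop in intracellular ATP of a human lymphoblastoid line after 24 hr treatment. Values are AC50s modeled with the Hill equation.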

[16] = Cell Viability - LYMP2-023 (AID 975); conditions: LYMP2-023 lymphoblastoid cell viability; series mostly up to 92.2 µM; further: nearly all actives have a fitted effect of over 55% in size; further: potency means the concentration at half of the fitted maximal effect;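 on activity change, negative = cytotoxicity: cellular ATP measured by luciferase luminescence as viability proxy; plate controls were DMSO only for no effect and 92 µM tetraoctylammonium bromide control for full effect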
Method in brief: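 Concentration-dependent drop in intracellular ATP measures acute cytotoxicity in a human lymphoblastoid line treated for 24 hours in complete culture medium. AC50 values are taken from Hill-equation fits of qHTS data.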

[17] = Cell Viability - LYMP2-006 (AID 978); conditions: LYMP2-006 lymphoblastoid cell viability, qHTS; series mostly up to 92.2 µM; further: nearly all actives have a fitted effect of over 60% in size; further: potency means the concentration at half of the fitted maximal effect; on activity change, negative = cytotoxicity: on the % scale 0 is the no-effect control and ±100 the full control effect
Method in brief: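 Human lymphoblastoid cells, 2500 per well, were preincubated 5 hr at 37 C, then exposed to compounds for 24 hr at 37 C in complete medium. Viability was read as intracellular ATP by CellTiter-Glo luminescence; AC50 from Hill-equation fits of qHTS concentration-response data.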

[18] = Cell Viability - LYMP2-008 (AID 980); conditions: LYMP2-008 lymphoblastoid cell viability, qHTS; series mostly up to 92.2 µM; further: nearly all actives have a fitted effect of over 60% in size; further: potency means the concentration at half of the fitted maximal effect; on activity change, negative = cytotoxicity: on the % scale 0 is the no-effect control and ±100 the full control effect
Method in brief: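 Acute cytotoxicity is scored as concentration-dependent loss of cellular ATP in a human lymphoblastoid line after 24 hr treatment at 37 C. ATP is quantified by luciferase luminescence.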

[19] = Cell Viability - LYMP2-012 (AID 982); conditions: LYMP2-012 lymphoblastoid cell viability qHTS; series mostly up to 92.2 µM; further: potency means the concentration at half of the fitted maximal effect;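 on activity change, negative = cytotoxicity: 0% = DMSO only and full loss = 92 µM tetraoctylammonium bromide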
[20] = Cell Viability - LYMP1-002 - Assay at 40 hr (AID 994); conditions: LYMP1-002 lymphoblastoid cell viability; series mostly up to 92.2 µM; further: nearly all actives have a fitted effect of over 60% in size; further: potency means the concentration at half of the fitted maximal effect
Method in brief: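 Viability in the human lymphoblastoid line was measured as intracellular ATP via CellTiter-Glo after 40 hr compound exposure. Tetraoctylammonium bromide served as positive control.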

O=Nc1ccc(Nc2ccccc2)cc1
inactive: Potency [1] > 92 µM | Potency [2]

Cc1ccc(O)c(N)c1
inactive: Potency [3] > 92 µM | Potency [1] > 92 µM | Potency [2] | Potency [4] | Potency [5] | outcome [6] | Potency [9]
-2.88%: max response [13]
active: Potency [7] 79.4 µM | Potency [8] 79.4 µM | Potency [10] 50.1 µM | Potency [11] 39.8 µM | Potency [12] 39.8 µM | Potency [14] 50.1 µM

c1cc2c3c(c1)ccc1cccc(c13)C2
inactive: Potency [3] > 92 µM | Potency [1] > 92 µM | Potency [2] | Potency [4] | Potency [5] | outcome [6] | Potency [7] | Potency [15] | Potency [8] | Potency [16] | Potency [9] | Potency [17] | Potency [18] | Potency [19] | Potency [10] | Potency [11] | Potency [12] | Potency [20] | activation [14] -0.581%
-1.55%: max response [13]

Oc1cc2c(cc1O)[C@H]1c3ccc(O)c(O)c3OC[C@@]1(O)C2
active: Potency [7] 31.6 µM | Potency [15] 39.8 µM | Potency [8] 31.6 µM | Potency [16] 50.1 µM | Potency [9] 39.8 µM | Potency [17] 39.8 µM | Potency [18] 39.8 µM | Potency [19] 25.1 µM | Potency [10] 39.8 µM | Potency [11] 31.6 µM | Potency [12] 25.1 µM | Potency [20] 50.1 µM
-1.27%: max response [13]
inactive: Potency [4] | activation [14] -1.85%

CC(C)(C)C(=O)C1C(=O)c2ccccc2C1=O
inactive: Potency [3] > 92 µM | Potency [2] | Potency [4] | Potency [5] | outcome [6] | Potency [7] | Potency [15] | Potency [8] | Potency [16] | Potency [9] | Potency [10] | Potency [11] | Potency [12] | Potency [20] | activation [14] 5.77%

CCCCC(CC)COP(=O)(OCC(CC)CCCC)OCC(CC)CCCC (configuration not stated)
inactive: Potency [3] > 92 µM | Potency [1] > 92 µM | Potency [2] | Potency [4] | Potency [5] | outcome [6] | Potency [7] | Potency [15] | Potency [8] | Potency [16] | Potency [9] | Potency [17] | Potency [18] | Potency [19] | Potency [10] | Potency [11] | Potency [12] | Potency [20] | activation [14] -1.66%
-7.24%: max response [13]

O=C=Nc1ccc(Cl)c(Cl)c1
inactive: Potency [5] | Potency [7]
26.4%: max response [13]

CC(=O)Nc1cccc(C)c1
1.11%: max response [13]
inactive: Potency [3] > 92 µM | Potency [1] > 92 µM | Potency [2] | Potency [4] | Potency [5] | outcome [6] | Potency [7] | Potency [15] | Potency [8] | Potency [16] | Potency [9] | Potency [17] | Potency [18] | Potency [19] | Potency [10] | Potency [11] | Potency [12] | Potency [20] | activation [14] 0.306%

CCCCCCCC/C=C\CCCCCCCC(=O)N(CCO)CCO
active: caspase-3 activation [4] 96.6%
inactive: Potency [3] > 92 µM | Potency [1] > 92 µM | Potency [5] | outcome [6] | Potency [7] | Potency [15] | Potency [8] | Potency [16] | Potency [9] | Potency [17] | Potency [18] | Potency [19] | Potency [10] | Potency [11] | Potency [12] | Potency [20] | activation [14] 2.99%
